Where a name gives a salt, the structure may show the parent alone.
System: Saccharomyces cerevisiae BY4741 SeMeCo community
Assay: z-score of subpopulation abundance vs DMSO median, subpopulation auxotrophic for HM; higher = larger share of this subpopulation than in DMSO controls
Conditions: 10 µM; 24 h; SM minimal medium; subpopulation (auxotrophy): HM
Experimental: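 Fluorescent four-plasmid SeMeCo (self-establishing metabolically cooperating S. cerevisiae BY4741 community; plasmids pH-mRuby2, pL-mWasabi, pU-eCFP, pM-TagRFP657) was grown 24 h in minimal SM medium with each Selleck FDA-approved drug at 10 µM in 384-well plates. Cells were fixed and imaged by high-content confocal microscopy. For each auxotrophic subpopulation (and the prototroph), a z-score gives the deviation from the DMSO vehicle-control population median.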

| SMILES | z-score of subpopulation abundance |
| --- | --- |
| O=C(O)C[C@H](O)C[C@H](O)/C=C/c1c(C2CC2)nc2ccccc2c1-c1ccc(F)cc1 [Pitavastatin Calcium] | 4.05 |
| CCN1CCCC1CNC(=O)c1cc(S(=O)(=O)CC)c(N)cc1OC (stereo not given) [Amisulpride] | -1.17 |
| COc1ccc2[nH]c([S+]([O-])Cc3ncc(C)c(OC)c3C)nc2c1 (stereo not given) [Omeprazole] | 0.37 |
| Cn1c(=O)c2c(ncn2CC2OCCO2)n(C)c1=O [Doxofylline] | -0.89 |
| CC(=O)OC1CC2(C)C(CC(O)C3C4(C)CCC(O)C(C)C4CCC32C)C1=C(CCC=C(C)C)C(=O)O (stereo not given) [Fusidine] | 1.19 |
| Cc1ccc(Cl)c(Nc2ccccc2C(=O)O)c1Cl [Meclofenamate Sodium] | -0.47 |
| CC1=C(C(=O)O)N2C(=O)[C@@H](NC(=O)[C@H](N)C3=CCC=CC3)[C@H]2SC1 [Cefradine] | -0.73 |
| C[C@H](Nc1ncnc2nc[nH]c12)c1cc2cccc(Cl)c2c(=O)n1-c1ccccc1 [Duvelisib (IPI-145, INK1197)] | -0.47 |
| CCCN[C@H]1CCc2nc(N)sc2C1 [Pramipexole] | 0.07 |
| Clc1ccc(COC(Cn2ccnc2)c2ccc(Cl)cc2Cl)cc1 (stereo not given) [Econazole] | 2.71 |
| O=C(O)Cc1ccccc1Nc1c(Cl)cccc1Cl [Diclofenac acid] | 0.14 |
| O=C(Nc1c(Cl)cncc1Cl)c1ccc(OC(F)F)c(OCC2CC2)c1 [Roflumilast] | -0.18 |
| Oc1ccc(C2CNCCc3c2cc(O)c(O)c3Cl)cc1 (stereo not given) [Fenoldopam mesylate] | 1.58 |
| CCCNC(C)C(=O)Nc1ccccc1C (stereo not given) [Prilocaine hydrochloride] | -0.46 |
| CCCCN(CCCC)CC(O)c1cc(Cl)cc2c1-c1ccc(Cl)cc1/C2=C/c1ccc(Cl)cc1 (stereo not given) [Lumefantrine] | 0.53 |
| CCCCCCCCN=c1ccn(CCCCCCCCCCn2ccc(=NCCCCCCCC)cc2)cc1 [Octenidine Dihydrochloride] | 6.33 |
| CCN(CC)C(=O)[C@@]1(c2ccccc2)C[C@H]1CN [Levomilnacipran Hydrochloride] | -0.69 |
| Cc1c(Nc2ncccc2C(=O)O)cccc1C(F)(F)F [Flunixin Meglumin] | -0.07 |
| OCCOCCN1CCN(C2=Nc3ccccc3Sc3ccccc32)CC1 [Quetiapine Fumarate] | 0.13 |
| O=c1[nH]c(=O)n([C@H]2C[C@H](O)[C@@H](CO)O2)cc1I [Idoxuridine] | -0.13 |

| SMILES | z-score of subpopulation abundance |
| --- | --- |
| CCN[C@@H]1C[C@H](N)[C@@H](O[C@H]2OC(CN)=CC[C@H]2N)[C@H](O)[C@H]1O[C@H]1OC[C@](C)(O)[C@H](NC)[C@H]1O [Netilmicin Sulfate] | 0.03 |
| CC(=O)OCC[N+](C)(C)C [Acetylcholine iodide] | -1.48 |
| CN1C2CCCC1CC(NC(=O)c1nn(C)c3ccccc13)C2 (stereo not given) [Granisetron HCl] | 0.45 |
| O=C(Cn1cnnn1)N[C@@H]1C(=O)N2C(C(=O)O)=C(CSc3nncs3)CS[C@H]12 [Ceftezole] | -1.26 |
| C#CCN[C@@H]1CCc2ccccc21 [Rasagiline] | -0.4 |
| CC[C@H]1OC(=O)[C@H](C)[C@@H](O[C@H]2C[C@@](C)(OC)[C@@H](O)[C@H](C)O2)[C@H](C)[C@@H](O[C@@H]2O[C@H](C)C[C@H](N(C)C)[C@H]2O)[C@](C)(O)C[C@@H](C)CN(C)[C@H](C)[C@@H](O)[C@]1(C)O [Azithromycin] | -0.55 |
| Cc1[nH]cnc1CN1CCc2c(c3ccccc3n2C)C1=O [Alosetron Hydrochloride] | 0.69 |
| Cc1ccc(-c2ncc(Cl)cc2-c2ccc(S(C)(=O)=O)cc2)cn1 [Etoricoxib] | -0.1 |
| CN(C)[C@@H](CCOc1cccc2ccccc12)c1ccccc1 [Dapoxetine HCl] | -0.39 |
| COc1ccnc(C[S+]([O-])c2nc3cc(OC(F)F)ccc3[nH]2)c1OC (stereo not given) [Pantoprazole] | -0.27 |
| CCC(C)(Oc1ccc(C2(c3ccc(OC(C)(CC)C(=O)O)cc3)CCCCC2)cc1)C(=O)O (stereo not given) [Clinofibrate] | -0.03 |
| CO[C@@]1(NC(=O)CSC[C@@H](N)C(=O)O)C(=O)N2C(C(=O)O)=C(CSc3nnnn3C)CS[C@@H]21 [Cefminox Sodium] | -0.24 |
| C=C[C@]1(C)C[C@@H](OC(=O)CSC(C)(C)CNC(=O)[C@H](N)C(C)C)[C@]2(C)[C@H](C)CC[C@]3(CCC(=O)[C@H]32)[C@@H](C)[C@@H]1O [Valnemulin HCl] | 0.32 |
| Cc1ncc([N+](=O)[O-])n1CCO [Metronidazole] | -0.42 |
| Nc1ccc(S(=O)(=O)NC(=O)c2ccccc2)cc1 [Sulfabenzamide] | -0.23 |
| CCN(CC)CCOc1ccc2c(c1)C(=O)c1cc(OCCN(CC)CC)ccc1-2 [Tilorone dihydrochloride] | -1.02 |
| C[C@@H]1CC(=O)NN=C1c1ccc(NN=C(C#N)C#N)cc1 [Levosimendan] | 0.22 |
| CN1CC(=O)N2[C@H](c3ccc4c(c3)OCO4)c3[nH]c4ccccc4c3C[C@@H]2C1=O [Tadalafil] | 0.83 |
| COc1cccc(-c2c(C)n(Cc3c(F)cccc3C(F)(F)F)c(=O)n(C[C@H](NCCCC(=O)O)c3ccccc3)c2=O)c1F [Elagolix Sodium] | -0.13 |
| CS(=O)(=O)Nc1ccc([N+](=O)[O-])cc1Oc1ccccc1 [Nimesulide] | 0.64 |
